DNA FID counter = displaces DNA intercalator in HCV helicase counter-screen; DNA fluorescent intercalator displacement, fluorescence; inhibition, % at 7.9 µM; 290,000 compounds, 0.17% hits; AID 1845; in the data active = inhibition above about 37%;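 note: 0% = vehicle and 100% = reference compound; higher means more ethidium bromide displaced from hairpin DNA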
PREPL inh = inhibitors of human prolyl oligopeptidase-like enzyme PREPL. inhibition, % at 5.96 µM. recombinant PREPL, fluorescence polarization activity-based probe. AID 2751. 320,000 compounds, 0.68% hits; in the data active = inhibition above about 43%;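 note: 0% = enzyme with DMSO and 100% = wells lacking enzyme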
ANO1 activ = activators or potentiators of mouse TMEM16A chloride channel | 340,000 compounds, 0.3% hits | HEK293 TMEM16A/YFP-H148Q/I152L, iodide quench fluorescence; active compounds read low | B-score at 10 µM | Q8BHY3;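 active = fluorescence-ratio B-score plate-corrected deviation score at least 3 library SD below zero, with starting fluorescence score within 5 deviations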;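 note: channel opened by trigger with iodide after compound preincubation; score built on the fluorescence ratio of max minus min over baseline; more negative score means more quench and so TMEM16A activation or potentiation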
TMEM16A inh = inhibitors of mouse TMEM16A calcium-activated chloride channel | HEK293 TMEM16A/YFP iodide influx fluorescence, ionomycin | normalized B-score (activity score, 25-100; higher = stronger inhibition) at 10 µM | 310,000 compounds, 1.2% hits;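 active = ratio plate-corrected score three or more library SD toward inhibition, starting fluorescence score within five deviations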;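 note: score derived from kinetic fluorescence span divided by baseline fluorescence per well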
PP5 primary = blocks human protein phosphatase 5 activity; P53041; purified PP5c, OMFP substrate fluorescence; inhibition, % at 6.7 µM; 320,000 compounds, 0.18% hits; AID 1987;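 active = inhibition above the campaign's mean inhibition across all tested compounds plus 3 SD, cut at about 9.5% in these data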;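 note: 0% = DMSO only and 100% = 100 µM cantharidin control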
PP1 counter = counter-screen for PP5 inhibitors: inhibitors of human PP1-alpha | AID 2235 | 320,000 compounds, 0.9% hits | purified PP1alpha, OMFP fluorescence | inhibition, % at 6.7 µM | P62136;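 active = inhibition above the mean inhibition of all tested compounds plus 3 SD, computed separately for each screening campaign, cut at about 15% in these data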
Target sequence (P62136 whole entry, looked up): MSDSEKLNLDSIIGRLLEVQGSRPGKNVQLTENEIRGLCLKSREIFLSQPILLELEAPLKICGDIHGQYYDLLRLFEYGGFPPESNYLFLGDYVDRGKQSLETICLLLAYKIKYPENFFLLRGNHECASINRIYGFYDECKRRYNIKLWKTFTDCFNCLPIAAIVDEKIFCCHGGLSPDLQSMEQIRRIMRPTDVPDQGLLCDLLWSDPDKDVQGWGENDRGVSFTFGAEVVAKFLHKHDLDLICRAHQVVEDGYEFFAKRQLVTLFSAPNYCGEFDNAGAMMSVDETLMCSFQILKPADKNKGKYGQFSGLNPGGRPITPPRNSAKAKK
TMEM16A reconf = re-confirmation of mouse TMEM16A chloride channel inhibitors. shares compounds with TMEM16A inh. HEK293 TMEM16A/YFP-H148Q, iodide quench fluorescence; ionomycin added to raise cell calcium. inhibition, % at 10 µM. 2,300 compounds, 39% hits;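 active = mean duplicate percent inhibition, scaled so buffer wells are 0 and the reference blocker 100, over three buffer SD above buffer mean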
TMEM16A Ca cntr = calcium mobilization counter-screen hit for TMEM16A inhibitor series | shares compounds with TMEM16A inh | TMEM16A/YFP HEK293, Fluo4 calcium mobilization | calcium response (% of ionomycin), % at 10 µM | 2,300 compounds, 2% hits | AID 652231;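 active = duplicate-averaged calcium signal over 20% of the ionomycin maximum, relative to buffer baseline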;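 note: each well's signal is peak minus trough fluorescence divided by its pre-addition baseline; 0% = buffer wells and 100% = ionomycin wells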
Parental YFP cnt = parental YFP-HEK293 iodide quench counter-screen activity. shares compounds with TMEM16A inh. ionomycin. 2,300 tested, under 10 active. AID 652233. YFP ratio F(max-min)/F0 at 10 µM;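 active = yellow fluorescent protein signal ratio exceeding the buffer control mean by over 5 SD of those controls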;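 note: ratio is mean of duplicate wells from kinetic YFP trace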
ClC-1 rat inh = blocks the rat ClC-1 voltage-dependent chloride channel; shares compounds with TMEM16A inh; CHO ClC-1-YFP, iodide influx fluorescence quench; iodide control reads 0, buffer control 100; ratio percent, % at 10 µM; 2,300 tested, under 10 active;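 active = duplicate-mean ratio percent above the mean of iodide-only control wells, which defines zero, plus 5 of their SD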;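 note: higher percent means stronger block of ClC-1 iodide influx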
Numbers without * were called inactive; i = inactive; nt = no result given; ! = not active in a repeat. Hits are enriched below; roughly 2.7% of the tested compounds scored in any of these assays.

SMILES	DNA FID counter	PREPL inh	ANO1 activ	TMEM16A inh	PP5 primary	PP1 counter	TMEM16A reconf	TMEM16A Ca cntr	Parental YFP cnt	ClC-1 rat inh
COc1ccc(Nc2ccc(N3C(=O)CCCC3=O)cc2[N+](=O)[O-])c(OC)c1	-1.1	5.8	i	i	2.9	1.6	nt	nt	nt	nt
CC1=NN(C(=O)c2ccc(Br)cc2)C(O)(C(F)(F)OC(F)(F)F)C1 (stereo not drawn)	-4.7	1.9	i	100*	0.3	-1.0	29.0%*	i	-0.972	-21.0
CCOC(=O)C1=C(c2ccccc2)OC(N)=C(C#N)C1c1ccco1 (stereo not drawn)	-5.9	4.9	i	25*	1.6	-4.8	i	i	-0.863	-4.5
O=C(c1cc2cc(F)ccc2[nH]1)N1CCC(Cc2ccccc2)CC1	-25.1	3.7	i	i	0.2	4.1	nt	nt	nt	nt
O=C(c1ccco1)N1CCN(C(=O)C2CCN(S(=O)(=O)c3cccc4nsnc34)CC2)CC1	-9.3	-1.6	i	100*	0.1	2.1	i	i	-1.06	-11.5
COC1C(CO)OC(n2c3c(Cl)cccc3c3c4c(c5c6cccc(Cl)c6[nH]c5c32)C(=O)NC4=O)C(O)C1O (stereo not drawn)	nt	nt	i	nt	nt	nt	nt	nt	nt	nt
Cc1cc(C)c(C)c(OCCOCCNCc2ccccc2)c1	31.0	-8.3	i	i	-0.2	1.0	nt	nt	nt	nt
COc1ccc(N=C2S/C(=C\c3ccc(Cl)c([N+](=O)[O-])c3)C(=O)N2CCN(C)C)cc1	20.2	19.7	i	i	3.4	9.8	nt	nt	nt	nt
CCc1cccc(NS(=O)(=O)c2c(C)nc3scc(C)n3c2=O)c1	-13.5	-26.9	i	i	1.2	6.0	nt	nt	nt	nt
CCOC(=O)c1c(NC(=O)CSc2nnc(-c3ccccc3C)n2C)sc(C(C)=O)c1C	-29.5	13.3	i	25*	2.2	2.7	i	i	-0.79	-11.5
CC(C)(C)c1ccc(C(=O)Nc2cccc3ncccc23)cc1	-38.8	4.2	i	i	1.7	4.8	29.5%*	i	-1.36	-14.5
N#CC1(Cc2ccccc2)c2ccccc2C=CN1C(=O)c1ccccc1 (stereo not drawn)	-9.1	-11.3	i	100*	2.8	1.3	i	i	-1.22	-12.0
O=C(OCC(=O)N1CCc2ccccc2C1)c1cccs1	-6.8	-8.8	i	i	-1.6	-2.8	nt	nt	nt	nt
Cc1cc(C(=O)CSc2nc3ccccc3[nH]2)c(C)n1CC1CCCO1 (stereo not drawn)	-23.5	0.9	i	25*	-1.2	1.6	i	i	-1.17	-29.5
CCOC(=O)N1CCN(S(=O)(=O)N2CCCC(C(=O)NCc3ccc(OC)cc3)C2)CC1 (stereo not drawn)	-46.5	2.4	i	i	-1.0	8.2	nt	nt	nt	nt
c1coc(CNc2ncnc3c2oc2ccccc23)c1	-10.0	-7.2	i	100*	1.7	-2.4	i	i	-1.02	-5.0
CCN1C(=O)C(CC(=O)Nc2ccc(F)cc2)N(CCc2ccc(OC)cc2)C1=S (stereo not drawn)	1.9	12.7	i	25*	5.2	1.9	i	i	-0.962	-1.0
COc1ccc(CC2(CO)CCN(CC3=Cc4cc(Cl)ccc4OC3)CC2)cc1	14.4	-1.6	i	25*	6.6	1.7	16.5%*	i	-1.03	-22.5
Cc1noc(C)c1COC(=O)c1cccc(S(=O)(=O)N2CCOCC2)c1	nt	15.1	i	i	-0.6	-2.9	nt	nt	nt	nt
Clc1cccc(CN2CCN(Cc3nc(CCc4ccccc4)no3)CC2)c1	-9.9	26.1	i	i	-1.3	-3.5	nt	nt	nt	nt
Cc1c(NC(=O)C(C)Sc2ccccc2)c(=O)n(-c2ccccc2)n1C (stereo not drawn)	-24.0	-2.6	i	i	-0.7	-6.2	i	i	-0.82	-8.0
COc1cccc(C2CC(c3cccs3)Nc3ncnn32)c1 (stereo not drawn)	-13.2	-36.9	i	25*	-1.3	-1.2	i	i	-0.902	-6.0
Cc1ccc(S(=O)(=O)N2CCN(Cc3nc4sc5c(c4c(=O)[nH]3)CCCC5)CC2)cc1	-7.0	3.9	i	i	3.8	2.3	nt	nt	nt	nt
C=CCSc1nnc(N2C(=O)C(O)=C(C(=O)c3ccco3)C2c2ccccc2F)s1 (stereo not drawn)	-34.0	-8.8	i	i	1.4	14.7	nt	nt	nt	nt
CC(=O)c1ccc(N2CCN(S(=O)(=O)c3ccc4c(c3)CC(C)N4C(C)=O)CC2)cc1 (stereo not drawn)	-38.9	-55.2	i	25*	-2.0	1.4	25.5%*	i	-1.1	-22.0
SMILES	DNA FID counter	PREPL inh	ANO1 activ	TMEM16A inh	PP5 primary	PP1 counter	TMEM16A reconf	TMEM16A Ca cntr	Parental YFP cnt	ClC-1 rat inh
CC(C)COC(=O)c1ccc(NC(=O)C2C3CCC(C3)C2C(=O)O)cc1 (stereo not drawn)	-8.6	25.6	i	i	3.5	-0.1	nt	nt	nt	nt
O=C(CSC(=S)N1CCCC1)NCC(=O)Nc1ccccc1Br	nt	0.3	i	i	-1.5	-2.9	nt	nt	nt	nt
COc1ccc(-c2nc(CS(=O)CC(=O)NCc3ccc(F)cc3)c(C)o2)cc1 (stereo not drawn)	-38.1	-14.6	i	i	3.6	-0.2	nt	nt	nt	nt
CCN(CC)C(=O)c1cc(-c2ccccc2OC)on1	-14.3	24.6	i	100*	1.4	-2.8	i	i	-1.12	-15.5
Cc1cccc(OCc2nnc(SCC(=O)N3CCN(c4ccccc4)CC3)o2)c1C	-7.9	7.0	i	100*	2.2	0.7	i	i	-0.971	-9.5
c1ccc2c(c1)oc1c(Nc3ccc4c(c3)OCCO4)ncnc12	-13.4	15.8	i	25*	1.5	2.4	i	i	-0.922	3.0
O=C1C(=NO)C(c2ccccc2)Oc2ccccc21 (stereo not drawn)	nt	nt	i	nt	nt	nt	nt	nt	nt	nt
COc1ccc(N(C)C(=O)c2cc3c(s2)-c2ccc(Cl)cc2S(=O)(=O)C3)c(OC)c1	-48.2	7.6	i	25*	0.5	3.5	25.5%*	i	-0.815	-7.5
Cn1nc(C(F)(F)F)c(C#N)c1N1CCN(c2ccccc2)CC1	-8.0	-6.0	i	i	4.3	-0.1	nt	nt	nt	nt
CC1(C)CC(=O)C=C(Nc2cccc(Cl)c2Cl)C1	nt	0.0	i	i	-3.2	-1.8	nt	nt	nt	nt
Cn1cc(CNCc2cnc3ccccn23)c(-c2ccc(Oc3ccccc3)cc2)n1	5.1	8.8	i	i	1.8	-2.7	nt	nt	nt	nt

Bioassay records (PubChem)
